The record followed here is PubChem BioAssay (NCATS).

Results filed as inconclusive are left out. Unmarked numbers belong to inactive results. Calls of active or inactive are those of the source. The call rests on the fitted dose curve; in most records, active means well fitted inhibition curve with a large enough effect; inconclusive means small, poorly fitted or top-dose-only effect; inactive means no such curve, though single readings can be large or run the other way.
On the % scale 0 is the no-effect control and ±100 the full control effect; potency means the concentration at half of the fitted maximal effect.

Sequence of Rap guanine nucleotide exchange factor 4 (Homo sapiens) (Q8WZA2 whole entry, looked up): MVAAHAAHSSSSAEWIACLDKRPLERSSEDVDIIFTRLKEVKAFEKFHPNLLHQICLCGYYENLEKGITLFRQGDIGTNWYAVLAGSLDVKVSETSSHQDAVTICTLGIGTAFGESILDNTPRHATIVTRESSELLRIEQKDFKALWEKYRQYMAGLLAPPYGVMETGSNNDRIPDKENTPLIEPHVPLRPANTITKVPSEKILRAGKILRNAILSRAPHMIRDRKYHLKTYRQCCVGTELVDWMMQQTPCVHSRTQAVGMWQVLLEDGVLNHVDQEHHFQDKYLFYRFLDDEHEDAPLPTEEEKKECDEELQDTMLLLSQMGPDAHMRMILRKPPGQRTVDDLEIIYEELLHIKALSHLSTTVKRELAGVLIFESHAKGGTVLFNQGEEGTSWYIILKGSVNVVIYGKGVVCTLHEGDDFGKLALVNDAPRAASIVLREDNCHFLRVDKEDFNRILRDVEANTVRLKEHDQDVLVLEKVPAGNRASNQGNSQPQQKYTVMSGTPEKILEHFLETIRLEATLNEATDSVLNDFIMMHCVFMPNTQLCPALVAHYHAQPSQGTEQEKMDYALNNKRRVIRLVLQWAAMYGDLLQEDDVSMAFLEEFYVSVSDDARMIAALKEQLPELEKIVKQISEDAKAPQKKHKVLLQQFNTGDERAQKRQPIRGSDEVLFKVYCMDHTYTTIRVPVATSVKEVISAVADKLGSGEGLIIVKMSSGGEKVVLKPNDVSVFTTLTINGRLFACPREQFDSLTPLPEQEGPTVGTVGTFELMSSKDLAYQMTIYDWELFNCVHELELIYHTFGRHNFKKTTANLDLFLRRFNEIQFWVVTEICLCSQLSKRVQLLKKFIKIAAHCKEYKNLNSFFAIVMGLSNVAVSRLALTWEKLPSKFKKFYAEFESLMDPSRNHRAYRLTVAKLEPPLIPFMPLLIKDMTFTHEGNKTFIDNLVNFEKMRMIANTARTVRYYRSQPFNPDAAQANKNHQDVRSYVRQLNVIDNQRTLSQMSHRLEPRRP

The assay has as its target Rap guanine nucleotide exchange factor 4 (Homo sapiens) (UniProt Q8WZA2). In words: Confirmatory qHTS for antagonist of cAMP-regulated guanine nucleotide exchange factor 4 (EPAC2) (AID 1645885). Further: nearly all actives have a fitted effect of over 25% in size. The note with it: EPAC2 Rap1B-BODIPY-GDP exchange fluorescence, biochemical; series mostly up to 12.7 µM; activity change, negative = inhibition: at the top concentration. In general terms: In qHTS, concentration-response curves come from the screen itself.
With `O=c1c(/C=C(\O)c2ccccc2)nc2ccccc2n1-c1ccccc1`, the “activity change, negative = inhibition” value was -6.96%.
`Cc1cc(/C=C2\SC(=S)N(Cc3ccco3)C2=O)c(C)n1-c1cccnc1`: the Potency is 84.9 µM (active).
With `COc1cccc(/C(O)=C/c2nc3ccc(C(=O)NCCc4ccc(Cl)cc4)cc3[nH]c2=O)c1`, the “activity change, negative = inhibition” value was -8.91% [at 114 µM].
As for `Cc1c2ccccc2nc2c(F)c(NCCO)c(F)c(F)c12`, the “activity change, negative = inhibition” value was 13.3% [at 114 µM].
For the compound `COc1cccc(Nc2ncc3nc(-c4cc(F)cc(F)c4)c(=O)n(CCC#N)c3n2)c1`, the “activity change, negative = inhibition” value is 31.6% [at 114 µM].
`CN(C)c1ncc2nc(CCc3ccccc3)c(=O)n(-c3ccccc3)c2n1`: the “activity change, negative = inhibition” value is 24.2% [at 114 µM].
As to `c1ccc(-c2cnn3c(-c4ccccc4)c(-c4ccccc4)nc3n2)cc1`, the “activity change, negative = inhibition” value was 29.4% [at 114 µM].
With `Cn1ccc(=Nc2ccc(NC(=O)c3ccc(N=c4ccn(C)c5ccc([N+](=O)[O-])cc45)cc3)cc2)cc1`, the Potency was 16.9 µM (active).
For the compound `CCNc1ncc2nc(-c3cccs3)c(=O)n(CCC#N)c2n1`, the “activity change, negative = inhibition” value was 72.5% [at 114 µM].
As to `CC(=O)N1CCC2(CCCN(c3ccc(-c4ccccc4)cc3)C2)CC1`, the “activity change, negative = inhibition” value was -3.87% [at 114 µM].
On the same count and under the same terms, the figure for `COc1cccc(/C=N/NC(=O)c2[nH]nc3c2CCc2ccccc2-3)c1O` is 110% [at 114 µM].
`CC(C)(C)C1COc2ccccc2N1C(=O)c1ccccc1Cl` (stereo not given): the Potency is 30.1 µM (active).
Consider `Cc1ccc(CNC(=O)c2cccc3c2C(=O)c2ccc(N4CCC(C)CC4)cc2S3(=O)=O)cc1`, for which the “activity change, negative = inhibition” value was 5.04%.
Regarding `COc1cccc(Nc2ncc3nc(-c4ccc(F)cc4)c(=O)n(CCC#N)c3n2)c1`, the “activity change, negative = inhibition” value is 15.4% [at 114 µM].
The same measure, in the same setting: the figure for `O=C(OCCN1C(=O)c2cccc3c(N4CCOCC4)ccc(c23)C1=O)c1ccc(Cl)cc1Cl` is 49.6%.
